Measurements: the supplement of paper PMC10849652
Targets with a hit are over-represented here; the source holds about 8,800 in all. About 0.5% of all pairs of compound and target were hits.

How the values were obtained:
Assay in all cases: log2 fold change, soluble protein after heating vs DMSO (PISA); higher = thermal stabilisation; K562 lysate, 10 uM; active = over 0.2 and 3.5 SD of the protein, either way, in both replicates (recomputed)
vemurafenib = compound: CCCS(=O)(=O)Nc1ccc(F)c(C(=O)c2c[nH]c3ncc(-c4ccc(Cl)cc4)cc23)c1F [vemurafenib]
In short: (§1)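 Soluble protein was defined as the supernatant remaining after 21,000xg for 90 min, following pooling of heated aliquots and adjustment to 0.5% NP-40 at 4°C. Before that, crude K562 extract at 1 mg/mL protein in PBS pH 7.4 with 1 mM MgCl2 was treated with 10 μM compound for 30 min and heated for 3 min across 48°C-58°C. Quantification used TMTpro 16plex LC-MS/MS with channel sums equalised, and values are log-two fold changes in thermal stability relative to solvent controls from duplicates.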

[1] = compound: CCCS(=O)(=O)Nc1ccc(F)c(C(=O)c2c[nH]c3ncc(Cl)cc23)c1F
In short: as §1

barasertib = compound: CCN(CCCOc1ccc2c(Nc3cc(CC(=O)Nc4cccc(F)c4)[nH]n3)ncnc2c1)CCOP(=O)(O)O [barasertib]
In short: as §1

[2] = compound: CC[C@@H]1C(=O)N(C)c2cnc(Nc3ccc(C(=O)NC4CCN(C)CC4)cc3OC)nc2N1C1CCCC1
In short: as §1

volasertib = compound: CC[C@@H]1C(=O)N(C)c2cnc(Nc3ccc(C(=O)N[C@H]4CC[C@H](N5CCN(CC6CC6)CC5)CC4)cc3OC)nc2N1C(C)C [volasertib]
In short: as §1

[3] = compound: CCn1c(C(=O)N(C2CC2)C2CC2)cc2c3c(ncn3C)c(Nc3cc(C)n(C)n3)nc21
In short: as §1

[4] = compound: CCn1cc(-c2ccnc3[nH]c(-c4cccc(CN(C)C)c4)cc23)c(-c2ccc(NC(=O)N(C)C)cc2)n1
In short: as §1

[5] = compound: CN1CCC(CNc2ccc3ncc(-c4cccc(OC(F)(F)F)c4)n3n2)CC1
In short: as §1

saracatinib = compound: CN1CCN(CCOc2cc(OC3CCOCC3)c3c(Nc4c(Cl)ccc5c4OCO5)ncnc3c2)CC1 [saracatinib]
In short: as §1

sotrastaurin = compound: CN1CCN(c2nc(C3=C(c4c[nH]c5ccccc45)C(=O)NC3=O)c3ccccc3n2)CC1 [sotrastaurin]
In short: as §1

alvocidib = compound: CN1CC[C@H](c2c(O)cc(O)c3c(=O)cc(-c4ccccc4Cl)oc23)[C@H](O)C1 [alvocidib]
In short: as §1

Tubastatin A = compound: CN1CCc2c(c3ccccc3n2Cc2ccc(C(=O)NO)cc2)C1 [Tubastatin A]
In short: as §1

[6] = compound: CNC(=O)C1=CC=CC=C1NC2=NC(=NC=C2Cl)NC3=C(C=C(C=C3)N4CCOCC4)OC
In short: as §1

defactinib = compound: CNC(=O)c1ccc(Nc2ncc(C(F)(F)F)c(NCc3nccnc3N(C)S(C)(=O)=O)n2)cc1 [defactinib]
In short: as §1

[7] = compound: CNc1nc(-c2ccc3c(N)n[nH]c3c2)cc(N2C[C@@H](C(=O)NC3CCCCC3)CC[C@H]2C)n1
In short: as §1

encorafenib = compound: COC(=O)N[C@@H](C)CNc1nccc(-c2cn(C(C)C)nc2-c2cc(Cl)cc(NS(C)(=O)=O)c2F)n1 [encorafenib]
In short: as §1

[8] = compound: COC(=O)[C@H](CCSC)NC(=O)C1=C(C=C(C=C1)NC[C@H](CS)N)C2=CC=CC=C2
In short: as §1

alisertib = compound: COc1cc(Nc2ncc3c(n2)-c2ccc(Cl)cc2C(c2c(F)cccc2OC)=NC3)ccc1C(=O)O [alisertib]
In short: as §1

[9] = compound: COc1cc2nc(-c3cc(F)ccc3O)nc(N[C@@H]3CNC[C@H]3C(C)(C)O)c2cc1OC
In short: as §1

gefitinib = compound: COc1cc2ncnc(Nc3ccc(F)c(Cl)c3)c2cc1OCCCN1CCOCC1 [gefitinib]
In short: as §1

Measured: log2 fold change

WDR7 (UniProt Q9Y4E6)
UniProt Q9Y4E6, sequence (Q9Y4E6 whole entry, looked up): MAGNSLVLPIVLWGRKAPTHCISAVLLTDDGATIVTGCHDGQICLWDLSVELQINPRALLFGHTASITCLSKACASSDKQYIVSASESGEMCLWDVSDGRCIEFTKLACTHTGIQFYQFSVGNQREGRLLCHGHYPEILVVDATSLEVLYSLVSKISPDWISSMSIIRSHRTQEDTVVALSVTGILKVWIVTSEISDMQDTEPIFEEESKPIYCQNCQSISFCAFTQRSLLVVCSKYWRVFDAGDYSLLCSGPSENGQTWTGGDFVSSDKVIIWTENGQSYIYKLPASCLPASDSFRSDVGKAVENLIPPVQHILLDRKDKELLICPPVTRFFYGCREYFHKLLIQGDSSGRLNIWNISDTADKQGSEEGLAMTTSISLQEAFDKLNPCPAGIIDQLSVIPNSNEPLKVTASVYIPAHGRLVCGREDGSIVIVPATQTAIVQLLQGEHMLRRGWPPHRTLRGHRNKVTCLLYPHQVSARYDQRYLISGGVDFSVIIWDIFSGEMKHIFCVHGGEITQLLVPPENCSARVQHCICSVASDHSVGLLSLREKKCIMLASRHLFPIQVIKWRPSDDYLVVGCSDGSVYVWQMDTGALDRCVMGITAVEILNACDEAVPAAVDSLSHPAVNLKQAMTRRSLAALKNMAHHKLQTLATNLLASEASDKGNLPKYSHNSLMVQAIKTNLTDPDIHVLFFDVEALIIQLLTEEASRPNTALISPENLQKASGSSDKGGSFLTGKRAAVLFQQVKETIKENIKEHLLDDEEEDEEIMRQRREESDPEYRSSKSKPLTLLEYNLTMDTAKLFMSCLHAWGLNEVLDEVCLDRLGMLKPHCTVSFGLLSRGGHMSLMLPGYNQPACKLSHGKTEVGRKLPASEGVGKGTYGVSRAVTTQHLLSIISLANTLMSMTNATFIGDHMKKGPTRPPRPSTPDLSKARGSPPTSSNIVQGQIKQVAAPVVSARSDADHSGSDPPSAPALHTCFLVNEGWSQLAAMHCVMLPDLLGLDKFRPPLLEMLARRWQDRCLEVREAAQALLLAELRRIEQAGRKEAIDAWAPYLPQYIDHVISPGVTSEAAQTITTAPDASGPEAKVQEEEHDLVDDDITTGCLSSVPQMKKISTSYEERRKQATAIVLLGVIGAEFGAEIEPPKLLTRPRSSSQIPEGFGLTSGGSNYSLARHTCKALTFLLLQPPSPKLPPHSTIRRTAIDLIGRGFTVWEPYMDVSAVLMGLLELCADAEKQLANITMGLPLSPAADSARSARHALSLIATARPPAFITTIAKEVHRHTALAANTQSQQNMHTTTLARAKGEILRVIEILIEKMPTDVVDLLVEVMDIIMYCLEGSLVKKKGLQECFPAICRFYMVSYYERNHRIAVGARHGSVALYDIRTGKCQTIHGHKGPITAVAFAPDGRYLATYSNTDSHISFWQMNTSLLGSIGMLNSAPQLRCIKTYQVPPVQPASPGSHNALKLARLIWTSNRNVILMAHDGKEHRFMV
inactive: vemurafenib -0.005 | [1] -0.035 | barasertib -0.019 | [2] -0.041 | volasertib -0.057 | [3] 0.029 | [4] -0.007 | [5] 0.047 | saracatinib -0.018 | sotrastaurin 0.01 | alvocidib -0.008 | Tubastatin A 0.008 | [6] 0 | defactinib -0.025 | [7] 0.026 | encorafenib 0.092 | [8] -0.055 | alisertib -0.007 | [9] -0.01 | gefitinib -0.025

WDR24 (UniProt Q96S15)
inactive: vemurafenib 0.083 | [1] -0.036 | barasertib 0.129 | [2] -0.055 | volasertib -0.035 | [3] 0.047 | [4] -0.026 | [5] 0.043 | saracatinib 0.078 | sotrastaurin 0.082 | alvocidib -0.001 | Tubastatin A -0.096 | [6] -0.032 | defactinib 0.053 | [7] -0.054 | encorafenib 0.022 | [8] 0.125 | alisertib -0.02 | [9] 0.021 | gefitinib -0.008

XAB2 (UniProt Q9HCS7)
UniProt Q9HCS7, sequence (Q9HCS7 whole entry, looked up): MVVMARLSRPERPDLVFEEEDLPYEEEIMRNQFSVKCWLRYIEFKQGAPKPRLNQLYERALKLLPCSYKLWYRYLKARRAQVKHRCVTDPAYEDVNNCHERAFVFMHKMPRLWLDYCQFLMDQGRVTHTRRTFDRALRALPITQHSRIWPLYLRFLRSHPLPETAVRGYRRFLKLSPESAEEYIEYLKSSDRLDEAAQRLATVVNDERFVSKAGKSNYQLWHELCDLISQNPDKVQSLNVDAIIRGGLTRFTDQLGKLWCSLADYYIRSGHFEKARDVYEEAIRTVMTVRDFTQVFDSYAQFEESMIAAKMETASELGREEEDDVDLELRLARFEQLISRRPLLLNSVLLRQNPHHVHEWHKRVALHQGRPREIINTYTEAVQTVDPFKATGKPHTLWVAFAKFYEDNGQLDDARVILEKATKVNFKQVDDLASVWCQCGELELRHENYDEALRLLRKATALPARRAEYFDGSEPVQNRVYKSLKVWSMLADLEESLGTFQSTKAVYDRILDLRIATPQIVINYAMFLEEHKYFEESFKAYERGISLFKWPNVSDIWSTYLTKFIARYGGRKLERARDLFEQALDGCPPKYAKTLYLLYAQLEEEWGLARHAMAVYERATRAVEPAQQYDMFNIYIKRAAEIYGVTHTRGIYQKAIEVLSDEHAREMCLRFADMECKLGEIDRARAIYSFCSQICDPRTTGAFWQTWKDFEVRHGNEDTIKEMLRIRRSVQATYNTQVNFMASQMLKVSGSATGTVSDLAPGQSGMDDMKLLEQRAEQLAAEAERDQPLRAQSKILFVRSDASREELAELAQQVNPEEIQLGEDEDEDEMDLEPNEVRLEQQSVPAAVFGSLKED
inactive: vemurafenib 0.033 | [1] 0.075 | barasertib -0.015 | [2] 0.065 | volasertib -0.02 | [3] 0.05 | [4] -0.044 | [5] 0.017 | saracatinib 0.006 | sotrastaurin 0 | alvocidib -0.003 | Tubastatin A -0.039 | [6] 0.012 | defactinib 0.008 | [7] 0.014 | encorafenib -0.045 | [8] 0.2 | alisertib -0.017 | [9] 0.025 | gefitinib 0.046

WDR20 isoform 7 (UniProt Q8TBZ3)
inactive: vemurafenib 0.047 | [1] 0 | barasertib 0.087 | [2] 0.054 | volasertib -0.039 | [3] -0.017 | [4] 0.039 | [5] -0.039 | saracatinib 0.065 | sotrastaurin -0.036 | alvocidib -0.041 | Tubastatin A -0.035 | [6] 0.02 | defactinib -0.049 | [7] -0.13 | encorafenib 0.078 | [8] -0.114 | alisertib 0.175 | [9] -0.002 | gefitinib -0.149

UTP3 (UniProt Q9NQZ2)
inactive: vemurafenib 0.004 | [1] 0.012 | barasertib 0.058 | [2] -0.009 | volasertib -0.011 | [3] -0.047 | [4] 0 | [5] -0.02 | saracatinib 0.011 | sotrastaurin 0.05 | alvocidib 0.04 | Tubastatin A -0.022 | [6] -0.047 | defactinib 0.151 | [7] 0.089 | encorafenib 0.05 | [8] 0.005 | alisertib -0.042 | [9] -0.002 | gefitinib -0.017

ZDHHC18 (UniProt Q9NUE0)
inactive: vemurafenib 0.043 | [1] 0.026 | barasertib 0.016 | [2] -0.019 | volasertib -0.052 | [3] -0.068 | [4] -0.138 | [5] 0.085 | saracatinib 0.036 | sotrastaurin 0.04 | alvocidib -0.09 | Tubastatin A -0.016 | [6] 0.222 | defactinib 0.029 | [7] -0.044 | encorafenib -0.038 | [8] 0.042 | alisertib -0.131 | [9] -0.036 | gefitinib -0.069

VAMP2 (UniProt P63027)
UniProt P63027, sequence (P63027 whole entry, looked up): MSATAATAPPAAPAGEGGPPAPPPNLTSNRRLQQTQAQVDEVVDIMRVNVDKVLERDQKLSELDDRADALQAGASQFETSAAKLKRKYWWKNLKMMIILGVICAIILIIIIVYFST
inactive: vemurafenib 0.002 | [1] -0.027 | barasertib 0.012 | volasertib 0.009 | [3] 0.02 | [4] 0.057 | [5] 0.091 | saracatinib 0.033 | sotrastaurin -0.028 | alvocidib 0.019 | Tubastatin A 0.027 | [6] 0.035 | defactinib 0.112 | [7] -0.01 | encorafenib 0.05 | [8] -0.057 | alisertib 0.014 | [9] 0.001 | gefitinib 0.018
active: [2] -0.286

VPS16 (UniProt Q9H269)
inactive: vemurafenib 0.038 | [1] 0.009 | barasertib 0.007 | [2] 0.063 | volasertib -0.04 | [3] 0.028 | [4] -0.049 | [5] -0.015 | saracatinib -0.017 | sotrastaurin -0.002 | alvocidib 0.032 | Tubastatin A -0.082 | [6] 0.002 | defactinib -0.006 | [7] 0 | encorafenib 0.049 | [8] -0.069 | alisertib 0.031 | [9] -0.004 | gefitinib 0.013

YTHDC2 (UniProt Q9H6S0)
UniProt Q9H6S0, sequence (Q9H6S0 whole entry, looked up): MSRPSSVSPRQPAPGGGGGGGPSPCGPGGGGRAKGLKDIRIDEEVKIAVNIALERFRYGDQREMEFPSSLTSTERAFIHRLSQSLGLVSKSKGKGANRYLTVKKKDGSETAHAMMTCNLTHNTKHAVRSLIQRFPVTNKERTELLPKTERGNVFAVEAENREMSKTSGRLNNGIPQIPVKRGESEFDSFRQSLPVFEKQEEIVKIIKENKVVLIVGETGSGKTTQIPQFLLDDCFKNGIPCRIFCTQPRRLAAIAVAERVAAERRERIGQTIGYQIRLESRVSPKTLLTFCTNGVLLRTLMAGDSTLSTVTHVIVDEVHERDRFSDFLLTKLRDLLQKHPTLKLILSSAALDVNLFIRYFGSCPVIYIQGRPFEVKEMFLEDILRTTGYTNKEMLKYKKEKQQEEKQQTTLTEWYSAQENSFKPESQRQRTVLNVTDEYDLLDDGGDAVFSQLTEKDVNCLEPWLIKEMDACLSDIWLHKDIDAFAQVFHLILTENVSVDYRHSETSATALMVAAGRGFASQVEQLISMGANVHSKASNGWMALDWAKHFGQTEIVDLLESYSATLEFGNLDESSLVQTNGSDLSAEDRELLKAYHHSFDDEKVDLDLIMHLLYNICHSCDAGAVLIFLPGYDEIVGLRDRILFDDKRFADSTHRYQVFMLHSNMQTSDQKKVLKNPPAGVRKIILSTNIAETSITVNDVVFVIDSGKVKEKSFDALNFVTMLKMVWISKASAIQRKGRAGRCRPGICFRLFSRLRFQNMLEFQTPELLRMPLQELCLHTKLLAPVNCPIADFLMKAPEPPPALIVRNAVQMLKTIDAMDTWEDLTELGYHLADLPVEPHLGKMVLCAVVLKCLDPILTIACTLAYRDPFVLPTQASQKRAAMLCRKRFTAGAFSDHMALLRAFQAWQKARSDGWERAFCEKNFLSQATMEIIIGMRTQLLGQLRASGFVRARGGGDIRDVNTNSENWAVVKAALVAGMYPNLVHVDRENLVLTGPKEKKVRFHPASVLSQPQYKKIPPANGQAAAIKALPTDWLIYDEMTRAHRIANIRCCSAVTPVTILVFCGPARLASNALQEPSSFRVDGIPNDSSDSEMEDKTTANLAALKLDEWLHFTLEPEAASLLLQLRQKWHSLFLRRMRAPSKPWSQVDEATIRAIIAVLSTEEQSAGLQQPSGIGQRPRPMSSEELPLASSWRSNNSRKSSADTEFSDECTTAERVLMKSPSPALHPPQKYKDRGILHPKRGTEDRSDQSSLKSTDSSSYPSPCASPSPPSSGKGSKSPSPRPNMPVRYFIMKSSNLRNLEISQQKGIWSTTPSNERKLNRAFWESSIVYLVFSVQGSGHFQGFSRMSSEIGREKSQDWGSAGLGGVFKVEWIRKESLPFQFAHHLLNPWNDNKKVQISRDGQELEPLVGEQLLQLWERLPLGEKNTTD
inactive: vemurafenib 0.068 | [1] 0.022 | barasertib 0.07 | [2] -0.013 | volasertib -0.027 | [3] 0.025 | [4] 0.025 | [5] 0.005 | saracatinib 0.015 | sotrastaurin 0.022 | alvocidib 0.05 | Tubastatin A -0.084 | [6] 0.038 | defactinib 0.048 | [7] -0.008 | encorafenib 0.04 | [8] 0.05 | alisertib -0.026 | [9] -0.029 | gefitinib -0.004

VASP (UniProt P50552)
UniProt P50552, sequence (P50552 whole entry, looked up): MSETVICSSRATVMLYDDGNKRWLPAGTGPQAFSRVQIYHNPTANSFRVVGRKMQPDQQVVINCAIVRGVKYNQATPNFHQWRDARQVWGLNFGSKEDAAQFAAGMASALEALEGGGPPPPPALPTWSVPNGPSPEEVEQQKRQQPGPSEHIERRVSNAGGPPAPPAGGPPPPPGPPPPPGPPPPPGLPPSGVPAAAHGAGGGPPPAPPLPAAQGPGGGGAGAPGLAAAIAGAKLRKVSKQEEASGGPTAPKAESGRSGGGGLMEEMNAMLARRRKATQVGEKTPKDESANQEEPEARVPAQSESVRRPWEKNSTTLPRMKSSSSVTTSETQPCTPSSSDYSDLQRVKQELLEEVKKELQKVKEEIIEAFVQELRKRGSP
inactive: vemurafenib -0.012 | [1] -0.011 | barasertib -0.069 | [2] -0.022 | volasertib -0.008 | [3] 0.009 | [4] 0.006 | [5] -0.009 | saracatinib 0.007 | sotrastaurin -0.004 | alvocidib 0.031 | Tubastatin A 0.022 | [6] -0.017 | defactinib 0.013 | [7] -0.003 | encorafenib -0.033 | [8] -0.007 | alisertib 0.018 | [9] 0.009 | gefitinib 0.019

ZC2HC1A (UniProt Q96GY0)
UniProt Q96GY0, sequence (Q96GY0 whole entry, looked up): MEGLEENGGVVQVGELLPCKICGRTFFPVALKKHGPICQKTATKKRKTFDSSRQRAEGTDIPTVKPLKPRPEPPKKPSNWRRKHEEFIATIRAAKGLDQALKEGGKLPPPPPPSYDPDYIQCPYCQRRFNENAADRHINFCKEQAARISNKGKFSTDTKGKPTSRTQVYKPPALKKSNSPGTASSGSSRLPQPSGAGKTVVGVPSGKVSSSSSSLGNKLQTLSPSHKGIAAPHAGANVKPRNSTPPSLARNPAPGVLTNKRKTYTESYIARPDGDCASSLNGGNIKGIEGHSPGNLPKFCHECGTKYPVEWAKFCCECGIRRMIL
active: [8] -0.235
inactive: vemurafenib 0.13 | [1] -0.032 | barasertib 0.078 | [2] 0.086 | volasertib 0.031 | [3] 0.035 | [4] -0.057 | [5] 0.117 | saracatinib -0.011 | sotrastaurin 0.016 | alvocidib -0.034 | Tubastatin A -0.044 | [6] -0.021 | defactinib -0.155 | [7] -0.04 | encorafenib 0.03 | alisertib -0.073 | [9] -0.021 | gefitinib 0.019

USP34 (UniProt Q70CQ2)
inactive: vemurafenib 0.006 | [1] 0.039 | barasertib 0.048 | [2] -0.054 | volasertib -0.052 | [3] 0.014 | [4] 0.027 | [5] -0.079 | saracatinib 0.026 | sotrastaurin -0.008 | alvocidib 0.035 | Tubastatin A -0.045 | [6] 0.009 | defactinib 0.006 | [7] -0.014 | encorafenib 0.033 | [8] 0.09 | alisertib 0 | [9] 0.017 | gefitinib 0.013

UNC45A (UniProt Q9H3U1)
inactive: vemurafenib 0.013 | [1] 0.012 | barasertib 0.018 | [2] -0.022 | volasertib -0.039 | [3] 0.025 | [4] 0.02 | [5] -0.081 | saracatinib 0.017 | sotrastaurin -0.001 | alvocidib -0.017 | Tubastatin A -0.146 | [6] 0 | defactinib 0.018 | [7] -0.011 | encorafenib -0.003 | [8] 0.044 | alisertib 0.006 | [9] 0.001 | gefitinib -0.02

WIPI2 (UniProt Q9Y4P8)
inactive: vemurafenib -0.028 | [1] 0.012 | barasertib -0.06 | [2] -0.073 | volasertib -0.022 | [3] 0.002 | [4] -0.108 | [5] 0.09 | saracatinib 0.01 | sotrastaurin -0.002 | alvocidib -0.036 | Tubastatin A 0.005 | [6] -0.007 | defactinib 0.036 | [7] -0.051 | encorafenib 0.029 | [8] 0.049 | alisertib -0.033 | [9] -0.012 | gefitinib -0.027

WDR77 (UniProt Q9BQA1)
UniProt Q9BQA1, sequence (Q9BQA1 whole entry, looked up): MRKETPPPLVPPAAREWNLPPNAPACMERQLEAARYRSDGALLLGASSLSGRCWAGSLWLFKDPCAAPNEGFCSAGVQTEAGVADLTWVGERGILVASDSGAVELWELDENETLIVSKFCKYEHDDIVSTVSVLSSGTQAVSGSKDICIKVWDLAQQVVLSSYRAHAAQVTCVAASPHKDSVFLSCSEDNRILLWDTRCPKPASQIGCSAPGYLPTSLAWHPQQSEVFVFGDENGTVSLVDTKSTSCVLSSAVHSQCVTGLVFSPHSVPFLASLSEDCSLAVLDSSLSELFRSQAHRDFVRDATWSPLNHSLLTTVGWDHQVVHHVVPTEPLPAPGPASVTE
inactive: vemurafenib -0.095 | [1] -0.012 | barasertib -0.045 | [2] -0.029 | volasertib 0.004 | [3] 0.022 | [4] -0.004 | [5] 0.011 | saracatinib -0.032 | sotrastaurin 0.001 | Tubastatin A 0.004 | [6] 0.002 | defactinib -0.012 | [7] 0.012 | encorafenib 0.055 | [8] -0.07 | alisertib -0.031 | [9] -0.024 | gefitinib -0.003
active: alvocidib 0.242

ZNF217 (UniProt O75362)
inactive: vemurafenib 0.043 | [1] 0.019 | barasertib 0.047 | [2] 0.099 | volasertib -0.021 | [3] -0.028 | [4] -0.021 | [5] 0.076 | saracatinib 0.013 | sotrastaurin 0.052 | alvocidib -0.144 | Tubastatin A -0.076 | [6] 0.009 | defactinib -0.045 | [7] -0.004 | encorafenib -0.06 | [8] -0.037 | alisertib 0.032 | [9] 0.219 | gefitinib -0.013
